Results on 72 compounds are retold here after PubChem BioAssay AID362 (NMMLSC, 2006).

The inhibition is the relative decrease from the control value, in per cent.

Values joined by “and” are separate entries in the source; they are usually repeats but may differ in a detail not shown here. Identical values can stand only once. Screen size: about 4,300 compounds; about 60 (1%) were called active. For the sample, actives were picked, then their nearest neighbours and some compounds at random. A number with no mark means an inactive call.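 The calls were made as follows: active = inhibition of labelled peptide binding to the formyl peptide receptor of at least 65%; inactive = the rest.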

In this experiment the target is fMet-Leu-Phe receptor (Homo sapiens) (UniProt P21462). Kind of experiment: FPR binders displacing fluorescent formyl peptide, primary screen, U937-FPR cells, fMLFK-FITC, flow cytometry (AID 362).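 As to inhibition: plate controls were buffer control wells for no effect and unlabeled fMLFF blocking peptide for full effect; higher means less cell fluorescence so more probe displaced.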 Particulars: fMLFK-FITC displacement; hits give high values, concentration not given here. (In general: Flow cytometry measures light scatter and fluorescence of single cells or particles in a stream.)
Chain of fMet-Leu-Phe receptor (Homo sapiens) (P21462 whole entry, looked up): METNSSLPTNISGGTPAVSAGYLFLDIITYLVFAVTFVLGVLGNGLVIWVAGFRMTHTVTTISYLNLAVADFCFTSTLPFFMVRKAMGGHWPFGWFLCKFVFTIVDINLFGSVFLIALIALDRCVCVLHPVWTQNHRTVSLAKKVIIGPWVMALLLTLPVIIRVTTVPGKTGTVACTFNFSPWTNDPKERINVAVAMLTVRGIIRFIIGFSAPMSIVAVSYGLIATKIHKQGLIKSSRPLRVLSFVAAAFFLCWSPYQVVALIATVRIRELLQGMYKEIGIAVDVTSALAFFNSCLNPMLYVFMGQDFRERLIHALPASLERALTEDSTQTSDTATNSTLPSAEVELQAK
`CCOc1ccc(C2C(C#N)=C(N)OC3=C2C(=O)CC(C)(C)C3)cc1` (configuration not stated): the inhibition is 15.2%.

As to `CCc1cc(=O)oc2cc(OCC(=O)OC)c(Cl)cc12`, the inhibition entry was “inactive”.

For the compound `CC1(C)CC(=O)C2=C(C1)c1c(ccc3ccccc13)NC2c1cc([N+](=O)[O-])ccc1N1CCOCC1` (configuration not stated), the inhibition is 71.9% (active).

On to `CCSCCOC(=O)C1=C(C)NC2=C(C(=O)C(C(=O)OC)C(C)C2)C1c1cccc(F)c1` (configuration not stated), for which the inhibition was 5.8%.

As to `CN(C)c1ccc(C(c2cc(C(C)(C)C)c(O)c(C(C)(C)C)c2)N2CCOCC2)cc1` (configuration not stated), the inhibition was 29.2%.

For `COc1cc(C2C3=C(CC(C)(C)CC3=O)OC3=C2C(=O)CC(C)(C)C3)ccc1OC(=O)c1cccc(C)c1`, the inhibition was 12.3%.

Take `COc1ccc2c(=O)c(-c3ccccc3OC)c(C(F)(F)F)oc2c1`: the inhibition entry is “inactive”.

Turning to `CCCCCCc1cc2c3c(c(=O)oc2cc1OCC(=O)O)CCC3`, the inhibition was 74.7% (active).

Regarding `O=C(NCCCN1CCC(Cc2ccccc2)CC1)C1CCC(CNS(=O)(=O)c2ccccc2)CC1` (configuration not stated), the inhibition entry was “inactive”.

As to `COc1cc(C(C2C(=O)CC(C)(C)CC2=O)C2C(=O)CC(C)(C)CC2=O)ccc1O`, the inhibition was 19.2%.

`CCCOc1ccc(C2NC(=O)NC(C)=C2C(=O)OCC(C)CCC)cc1` (configuration not stated): the inhibition result was “inactive”.

In the case of `Cc1ccc(-n2c3c(c(=O)[nH]c2=O)C(NC(=O)c2ccccc2C)(C(F)(F)F)C(=O)N3)cc1` (configuration not stated), the inhibition was 10.6%.

Turning to `CC1(C)CC(=O)C(C(c2ccc3ccccc3c2)C2C(=O)CC(C)(C)CC2=O)C(=O)C1`, the inhibition was 80.9% (active).

`CCOc1ccc(C2C3=C(CC(C)(C)CC3=O)Nc3[nH]n(-c4ccccc4)c(=O)c32)cc1` (configuration not stated): the inhibition was 76% (active).

With `CCOCCOC(=O)C1=C(C)NC2=C(C(=O)C(C(=O)OC)C(C)C2)C1c1cccc(Cl)c1` (configuration not stated), the inhibition is 30.9%.

`O=C(O)c1ccc([N+](=O)[O-])c2c1NC(C(=O)O)C1CC=CC21` (configuration not stated): the inhibition entry was “inactive”.

`CCOc1cc2c(C(=O)N3CCN(c4ccccn4)CC3)cn(CC(C)C)c(=O)c2cc1OCC`: the inhibition was 3.9%.

Turning to `COc1ccc(C(=O)COC(=O)C(CC(C)C)N2C(=O)c3ccccc3C2=O)cc1` (configuration not stated), the inhibition result was “inactive”.

For the compound `COC(=O)c1c(-c2ccccc2)csc1NC(=O)C1CCCCC1C(=O)O` (configuration not stated), the inhibition entry was “inactive”.

`COc1cc(C2C(C(=O)OC3CCCCCC3)=C(C)NC3=C2C(=O)CC(C)(C)C3)cc([N+](=O)[O-])c1O` (configuration not stated): the inhibition is 59.7%.

With `COC(=O)c1c(-c2ccc(F)cc2)csc1NC(=O)C1CCCCC1C(=O)O` (configuration not stated), the inhibition was 72.4% (active).

Consider `O=c1oc2cc(O)ccc2c2c1CCCC2`, for which the inhibition result was “inactive”.

Take `CCCOCCOC(=O)C1=C(C)NC2=C(C(=O)C(C(=O)OC)C(C)C2)C1c1ccc(N(C)C)cc1` (configuration not stated): the inhibition was 78.6% (active).

`O=C(C1CCC(CNS(=O)(=O)c2ccc(Br)s2)CC1)N1CCC(Cc2ccccc2)CC1` (configuration not stated): the inhibition entry was “inactive”.

For the compound `CCOC(=O)c1cc2c(=O)n3ccccc3nc2n(CC(C)C)c1=NC(=O)c1ccc(C(F)(F)F)cc1`, the inhibition entry was “inactive”.

For `COC(=O)C1C(=O)C2=C(CC1C)NC(C)=C(C(=O)OCCOC(C)C)C2c1ccc(F)cc1` (configuration not stated), the inhibition is 14.3%.

`CCOc1cc(C2Nc3c(ccc4ccccc34)C3=C2CCCC3=O)cc(Br)c1O` (configuration not stated): the inhibition result is “inactive”.

Take `O=c1c(Oc2ccccc2)c(C(F)(F)F)oc2cc(O)ccc12`: the inhibition was 46.2%.

In the case of `COCCOC(=O)C1=C(C)NC2=C(C(=O)C(C(=O)OC)C(C)C2)C1c1ccc(OC)cc1` (configuration not stated), the inhibition is 16.7%.

In the case of `O=C(O)c1cccc(N2C(=O)C3C4CCC(C4)C3C2=O)c1` (configuration not stated), the inhibition is 31.6%.

In the case of `CC1CCc2c(sc(NC(=O)C3CCCCC3C(=O)O)c2C(=O)OC(C)C)C1` (configuration not stated), the inhibition is 3%.

Take `COc1cc2c(C(=O)O)cn(CC(C)C)c(=O)c2cc1OC`: the inhibition result was “inactive”.

In the case of `CC(C)C(C(=O)O)N1C(=O)/C(=C2/C(=O)N(C)c3ccccc32)SC1=S` (configuration not stated), the inhibition is 94.4% (active).

In the case of `CC(C)C1Nc2c(C(=O)O)cccc2C(Nc2ccccc2C(=O)O)C1(C)C` (configuration not stated), the inhibition was 65.1% (active) and 89.9% (active).

For `CC(C)(C)c1cc(Nc2ccccc2[N+](=O)[O-])cc(C(C)(C)C)c1O`, the inhibition is 20.9%.

Regarding `N#CC1=C(SCC(=O)Nc2ccc(Cl)cc2)NC(=O)C(C#N)C12CCCCC2` (configuration not stated), the inhibition is 52.1%.

`CC1(C)CC(=O)C2=C(C1)OC(N)=C(C#N)C2(C)C`: the inhibition result is “inactive”.

As for `CCOC(=O)c1c(-c2ccc(OC)cc2)csc1NC(=O)C1CCCCC1C(=O)O` (configuration not stated), the inhibition was 3%.

With `COC(=O)c1c(-c2ccc(C)c(C)c2)csc1NC(=O)C1CCCCC1C(=O)O` (configuration not stated), the inhibition was 22.4%.

Turning to `CC(=O)N1CCCc2cc(S(=O)(=O)NC(C(=O)NCc3cccs3)C(C)C)ccc21` (configuration not stated), the inhibition entry is “inactive”.

As to `CCCc1ccc(Oc2c(C(F)(F)F)oc3cc(OC(C)=O)ccc3c2=O)cc1`, the inhibition is 46.4%.

`COc1cc(C2C(C(=O)OC3CCCCCC3)=C(C)NC3=C2C(=O)CCC3)cc([N+](=O)[O-])c1O` (configuration not stated): the inhibition is 69.7% (active).

`CC1(C)CC(=O)C2=C(C1)Nc1[nH]n(-c3ccccc3)c(=O)c1C2c1ccccc1F` (configuration not stated): the inhibition was 55.8%.

As for `COc1cc(C2C(C(=O)OC3CCCCC3)=C(C)NC3=C2C(=O)CC(c2ccc(Cl)cc2)C3)ccc1OC(C)=O` (configuration not stated), the inhibition was 7%.

For `CCCc1cc2c(=O)c(-c3nc(C)cs3)coc2cc1OC(C)=O`, the inhibition result was “inactive”.

Regarding `CCCOC(=O)c1c(NC(=O)C2C3C=CC(C3)C2C(=O)O)sc2c1CCCC2` (configuration not stated), the inhibition entry was “inactive”.

`CCCCCC(=O)Oc1cccc(N2C(=O)C3C4CCC(C4)C3C2=O)c1` (configuration not stated): the inhibition entry was “inactive”.

`CC(C)CC(C(=O)OCC(=O)c1ccc(Cl)cc1)N1C(=O)c2ccccc2C1=O` (configuration not stated): the inhibition entry was “inactive”.

`CCCCNC(=O)C1CCN(S(=O)(=O)N(CC(C)C)CC(C)C)CC1`: the inhibition entry is “inactive”.

For the compound `Cc1sc2ncn(CC(=O)NCc3cccnc3)c(=O)c2c1S(=O)(=O)N1CCC(C)CC1`, the inhibition entry is “inactive”.

Consider `CCc1cc2c(=O)c(Oc3ccccc3)c(C(F)(F)F)oc2cc1O`, for which the inhibition was 70.8% (active).

On to `CC1(C)CC(=O)C(C(c2cccc([N+](=O)[O-])c2)C2C(=O)CC(C)(C)CC2=O)C(=O)C1`, for which the inhibition was 78.4% (active).

Consider `CCCOC(=O)c1c(NC(=O)C2CCCCC2C(=O)O)sc(C)c1C` (configuration not stated), for which the inhibition is 35.7%.

Turning to `COc1ccc(C2/C(=C(/O)c3ccc(Cl)cc3)C(=O)C(=O)N2CC(C)C)c(OC)c1` (configuration not stated), the inhibition was 31.1%.

For the compound `CCOC(=O)c1c(-c2ccc(F)cc2)csc1NC(=O)C1CCCCC1C(=O)O` (configuration not stated), the inhibition is 35.1%.

With `COc1ccc(C2/C(=C(\O)c3ccc(F)cc3)C(=O)C(=O)N2CCCCCC(=O)O)c(OC)c1` (configuration not stated), the inhibition is 23.3%.

For `O=C(COc1ccc(Cl)cc1)Oc1ccc2c3c(c(=O)oc2c1)CCC3`, the inhibition was 29.6%.

In the case of `O=C(Nc1nccs1)c1cc(N2C(=O)C3C4CCC(C4)C3C2=O)ccc1Cl` (configuration not stated), the inhibition result was “inactive”.

For the compound `CC(=O)Oc1ccc2c(=O)c(Oc3ccccc3)c(C(F)(F)F)oc2c1`, the inhibition was 97.6% (active).

Turning to `CCOc1cc(C(C2=C(O)CC(C)(C)CC2=O)C2=C(O)CC(C)(C)CC2=O)ccc1OC(=O)c1cccc(OC)c1`, the inhibition is 80.2% (active).

Turning to `COc1ccc(C(=O)NCC2(c3ccc(OC)c(OC)c3)CCCC2)cc1`, the inhibition entry is “inactive”.

For the compound `CCOCCOC(=O)C1=C(C)NC2=C(C(=O)C(C(=O)OC)C(C)C2)C1c1ccc(OC)c(O)c1` (configuration not stated), the inhibition is 23.5%.

Regarding `O=C(NC1(C(F)(F)F)C(=O)Nc2c1c(=O)[nH]c(=O)n2-c1ccc(F)cc1)c1ccccc1Cl` (configuration not stated), the inhibition was 11%.

For `CC1=CC(C)C2(COC(=O)Nc3ccccc3)COC(c3cccnc3)C1C2C` (configuration not stated), the inhibition entry is “inactive”.

In the case of `CCOC(=O)C(O)(c1ccc(N(CC)C(=O)c2cccc(F)c2)cc1)C(F)(F)F` (configuration not stated), the inhibition is 27.9%.

Take `CC1(C)CC(=O)C2=C(C1)Nc1ncnn1C2c1cccc([N+](=O)[O-])c1` (configuration not stated): the inhibition result was “inactive”.

Turning to `CCCc1cc(=O)oc2cc(OCC(=O)OCC)cc(OCC(=O)OCC)c12`, the inhibition result was “inactive”.

Turning to `CCN(CCCNC(=O)Cn1cnc2sc(C)c(S(=O)(=O)N3CCC(C)CC3)c2c1=O)c1cccc(C)c1`, the inhibition result was “inactive”.

As to `CCCc1cc(-c2n[nH]c(C)c2-c2ccc(C(=O)OCC)o2)c(O)cc1O`, the inhibition is 10.6%.

In the case of `Cc1sc(NC(=O)C2C3CCC(C3)C2C(=O)O)c(C(N)=O)c1-c1ccc(C(C)(C)C)cc1` (configuration not stated), the inhibition was 82% (active).

With `CCOC(=O)C1=C(C)NC2=C(C(=O)C(C(=O)OC)C(C)C2)C1c1ccc(N(C)C)cc1` (configuration not stated), the inhibition is 10%.

For `O=c1oc2cc(O)ccc2c2c1CCC2`, the inhibition is 7%.
